# Assay results published in PMC7862700, “An all-to-all approach to the identification of sequence-specific readers for epigenetic DNA modifications on cytosine”.
# Tests used:
# Experiment in all cases: DAPPL (digital affinity profiling via proximity ligation, sequencing); 10 mM Tris-HCl pH 7.5, 50 mM NaCl, 1 mM DTT, 4% glycerol, room temperature, 30 min; GST-TFs on glutathione beads, 16-mer random dsDNA library, 0.1% formaldehyde crosslink after washing; high values mean tight binding
# FLI1 = target: T1, FLI1 (Homo sapiens, UniProt Q01543 1-452); details: protein: recombinant; tags: N-terminal GST; dsDNA, one strand shown
# T1 sequence: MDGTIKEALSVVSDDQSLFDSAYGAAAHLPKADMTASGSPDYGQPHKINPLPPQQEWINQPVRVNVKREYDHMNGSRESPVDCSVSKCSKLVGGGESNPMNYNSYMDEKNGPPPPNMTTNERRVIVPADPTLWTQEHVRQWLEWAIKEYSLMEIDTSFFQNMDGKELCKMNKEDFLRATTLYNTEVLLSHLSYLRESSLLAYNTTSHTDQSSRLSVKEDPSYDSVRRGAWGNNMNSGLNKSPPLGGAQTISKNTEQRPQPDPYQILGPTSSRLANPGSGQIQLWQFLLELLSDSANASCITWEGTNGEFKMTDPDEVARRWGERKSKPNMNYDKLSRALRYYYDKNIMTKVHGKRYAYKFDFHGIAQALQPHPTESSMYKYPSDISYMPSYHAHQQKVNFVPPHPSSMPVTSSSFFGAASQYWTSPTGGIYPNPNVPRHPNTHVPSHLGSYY
# Outline: (§1)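 Sequencing on an Illumina NextSeq500 followed washing, crosslinking with 0.1% formaldehyde, proximity ligation (BsaI/T4 ligase, 1 h, 37 °C) and PCR amplification of pools that had been incubated for 30 min at room temperature with 200 nmole of a random double-stranded 16-mer DNA library in Tris/NaCl/DTT/glycerol buffer. Each pool held DNA-barcoded human transcription factors, expressed in yeast as GST fusions and captured on glutathione beads, plus a tag-only sample. Binding signal is a hexamer's read frequency for a factor divided by its frequency in the tag-only sample.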
# ELK1 = target: T2, ELK1 (Homo sapiens, UniProt P19419 1-428); details: protein: recombinant; tags: N-terminal GST; dsDNA, one strand shown
# T2 sequence: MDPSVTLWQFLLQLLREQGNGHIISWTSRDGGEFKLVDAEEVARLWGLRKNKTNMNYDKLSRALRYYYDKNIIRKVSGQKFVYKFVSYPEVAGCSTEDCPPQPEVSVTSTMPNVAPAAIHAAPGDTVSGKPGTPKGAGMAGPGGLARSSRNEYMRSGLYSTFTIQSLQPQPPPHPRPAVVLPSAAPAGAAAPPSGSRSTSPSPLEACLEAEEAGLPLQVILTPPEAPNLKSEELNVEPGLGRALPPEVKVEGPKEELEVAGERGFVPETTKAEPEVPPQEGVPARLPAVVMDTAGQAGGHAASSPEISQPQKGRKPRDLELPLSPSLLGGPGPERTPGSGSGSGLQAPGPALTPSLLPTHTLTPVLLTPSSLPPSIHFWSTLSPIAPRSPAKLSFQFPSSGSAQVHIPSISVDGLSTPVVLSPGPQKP
# Outline: as §1
# GABPA = target: T3, GABPA (Homo sapiens, UniProt Q06546 1-454); details: protein: recombinant; tags: N-terminal GST; dsDNA, one strand shown
# T3 sequence: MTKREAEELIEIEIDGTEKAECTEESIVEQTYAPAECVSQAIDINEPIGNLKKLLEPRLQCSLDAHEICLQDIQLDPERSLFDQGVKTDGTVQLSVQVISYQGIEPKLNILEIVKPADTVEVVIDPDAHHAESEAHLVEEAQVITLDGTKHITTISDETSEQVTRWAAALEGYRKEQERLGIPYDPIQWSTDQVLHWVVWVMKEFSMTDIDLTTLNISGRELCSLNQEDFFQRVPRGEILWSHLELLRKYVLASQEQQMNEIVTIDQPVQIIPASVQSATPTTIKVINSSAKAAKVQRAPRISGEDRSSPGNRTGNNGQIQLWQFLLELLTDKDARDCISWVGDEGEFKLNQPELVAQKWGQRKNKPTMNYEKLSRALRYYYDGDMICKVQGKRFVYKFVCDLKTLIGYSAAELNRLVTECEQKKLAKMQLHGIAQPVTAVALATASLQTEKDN
# Outline: as §1
# ERG = target: T4, ERG (Homo sapiens, UniProt P11308 1-479); details: protein: recombinant; tags: N-terminal GST; dsDNA, one strand shown
# T4 sequence: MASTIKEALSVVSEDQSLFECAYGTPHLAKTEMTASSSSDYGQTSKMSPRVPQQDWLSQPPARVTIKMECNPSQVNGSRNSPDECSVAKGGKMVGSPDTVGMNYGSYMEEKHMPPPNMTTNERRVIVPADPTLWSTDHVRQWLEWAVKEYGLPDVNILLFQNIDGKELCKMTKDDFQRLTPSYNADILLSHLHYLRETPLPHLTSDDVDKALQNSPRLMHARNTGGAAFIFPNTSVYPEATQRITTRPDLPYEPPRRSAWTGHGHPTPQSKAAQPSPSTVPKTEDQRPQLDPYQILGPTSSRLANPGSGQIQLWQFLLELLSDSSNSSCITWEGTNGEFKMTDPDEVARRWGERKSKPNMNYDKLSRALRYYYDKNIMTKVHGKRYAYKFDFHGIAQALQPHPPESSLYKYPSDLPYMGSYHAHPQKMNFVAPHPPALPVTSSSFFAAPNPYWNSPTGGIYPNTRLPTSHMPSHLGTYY
# Outline: as §1
# ELF1 = ELF1 (Homo sapiens, UniProt P32519 1-619); details: protein: recombinant; tags: N-terminal GST; dsDNA, one strand shown
# Chain of ELF1 (P32519 whole entry): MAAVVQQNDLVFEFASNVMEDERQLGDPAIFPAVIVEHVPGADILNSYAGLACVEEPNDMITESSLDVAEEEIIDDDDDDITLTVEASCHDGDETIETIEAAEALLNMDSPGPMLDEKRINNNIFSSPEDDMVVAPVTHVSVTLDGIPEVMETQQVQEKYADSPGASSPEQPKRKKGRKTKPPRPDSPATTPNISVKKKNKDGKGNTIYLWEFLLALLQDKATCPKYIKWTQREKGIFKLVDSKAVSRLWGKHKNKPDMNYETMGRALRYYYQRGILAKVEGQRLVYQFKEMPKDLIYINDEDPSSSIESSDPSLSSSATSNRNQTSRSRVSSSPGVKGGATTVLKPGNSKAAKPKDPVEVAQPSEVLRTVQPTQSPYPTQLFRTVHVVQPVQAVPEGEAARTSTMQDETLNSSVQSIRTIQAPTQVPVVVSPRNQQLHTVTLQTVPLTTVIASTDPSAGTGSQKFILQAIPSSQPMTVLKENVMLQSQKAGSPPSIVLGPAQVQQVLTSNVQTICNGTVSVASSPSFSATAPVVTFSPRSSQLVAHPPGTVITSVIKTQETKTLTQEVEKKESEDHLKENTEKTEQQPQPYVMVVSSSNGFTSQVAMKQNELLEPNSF
# Outline: as §1
# EHF = target: T5, EHF (Homo sapiens, UniProt Q9NZC4 1-300); details: protein: recombinant; tags: N-terminal GST; dsDNA, one strand shown
# T5 sequence: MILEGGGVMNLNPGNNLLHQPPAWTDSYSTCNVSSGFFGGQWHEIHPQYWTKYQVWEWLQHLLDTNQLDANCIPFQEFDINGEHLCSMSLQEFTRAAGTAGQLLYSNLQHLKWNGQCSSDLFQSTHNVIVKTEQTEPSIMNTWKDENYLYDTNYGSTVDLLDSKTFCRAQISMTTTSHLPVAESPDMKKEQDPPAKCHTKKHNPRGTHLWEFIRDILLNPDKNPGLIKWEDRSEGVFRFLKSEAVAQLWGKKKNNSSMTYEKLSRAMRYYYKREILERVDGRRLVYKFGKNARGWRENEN
# Outline: as §1
# SPI1 = SPI1 (Homo sapiens, UniProt P17947 1-270); details: protein: recombinant; tags: N-terminal GST; dsDNA, one strand shown
# Outline: as §1
# SPIB = SPIB (Homo sapiens, UniProt Q01892 1-262); details: protein: recombinant; tags: N-terminal GST; dsDNA, one strand shown
# Chain of SPIB (Q01892 whole entry): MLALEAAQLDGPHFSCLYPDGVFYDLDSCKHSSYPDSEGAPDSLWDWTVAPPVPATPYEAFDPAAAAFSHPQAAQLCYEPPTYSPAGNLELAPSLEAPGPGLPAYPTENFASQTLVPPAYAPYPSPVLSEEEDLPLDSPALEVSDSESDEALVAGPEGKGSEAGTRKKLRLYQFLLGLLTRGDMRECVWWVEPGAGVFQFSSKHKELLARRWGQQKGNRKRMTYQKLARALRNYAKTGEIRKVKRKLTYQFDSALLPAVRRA
# Outline: as §1
# ELK3 = target: T6, ELK3 (Homo sapiens, UniProt P41970 1-407); details: protein: recombinant; tags: N-terminal GST; dsDNA, one strand shown
# T6 sequence: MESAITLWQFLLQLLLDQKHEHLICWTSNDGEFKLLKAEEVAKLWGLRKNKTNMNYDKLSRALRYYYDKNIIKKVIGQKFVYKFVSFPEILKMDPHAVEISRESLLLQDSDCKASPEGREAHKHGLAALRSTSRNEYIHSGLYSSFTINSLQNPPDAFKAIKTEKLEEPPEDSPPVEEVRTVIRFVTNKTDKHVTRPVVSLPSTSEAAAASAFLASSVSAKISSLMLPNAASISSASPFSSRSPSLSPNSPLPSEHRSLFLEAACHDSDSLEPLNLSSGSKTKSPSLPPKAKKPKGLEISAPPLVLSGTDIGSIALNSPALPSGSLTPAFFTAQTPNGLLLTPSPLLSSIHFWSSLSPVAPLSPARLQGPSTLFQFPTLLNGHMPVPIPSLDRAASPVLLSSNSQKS
# Outline: as §1
# FEV = target: T7, FEV (Homo sapiens, UniProt Q99581 1-238); details: protein: recombinant; tags: N-terminal GST; dsDNA, one strand shown
# T7 sequence: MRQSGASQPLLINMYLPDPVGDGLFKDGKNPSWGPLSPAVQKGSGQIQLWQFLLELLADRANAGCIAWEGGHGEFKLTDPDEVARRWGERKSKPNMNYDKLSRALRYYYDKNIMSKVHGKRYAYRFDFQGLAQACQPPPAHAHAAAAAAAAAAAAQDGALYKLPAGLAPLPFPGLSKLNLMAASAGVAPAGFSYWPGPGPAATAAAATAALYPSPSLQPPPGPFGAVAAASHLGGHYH
# Outline: as §1
# ETV5 = ETV5 (Homo sapiens, UniProt P41161 1-510); details: protein: recombinant; tags: N-terminal GST; dsDNA, one strand shown
# Chain of ETV5 (P41161 whole entry): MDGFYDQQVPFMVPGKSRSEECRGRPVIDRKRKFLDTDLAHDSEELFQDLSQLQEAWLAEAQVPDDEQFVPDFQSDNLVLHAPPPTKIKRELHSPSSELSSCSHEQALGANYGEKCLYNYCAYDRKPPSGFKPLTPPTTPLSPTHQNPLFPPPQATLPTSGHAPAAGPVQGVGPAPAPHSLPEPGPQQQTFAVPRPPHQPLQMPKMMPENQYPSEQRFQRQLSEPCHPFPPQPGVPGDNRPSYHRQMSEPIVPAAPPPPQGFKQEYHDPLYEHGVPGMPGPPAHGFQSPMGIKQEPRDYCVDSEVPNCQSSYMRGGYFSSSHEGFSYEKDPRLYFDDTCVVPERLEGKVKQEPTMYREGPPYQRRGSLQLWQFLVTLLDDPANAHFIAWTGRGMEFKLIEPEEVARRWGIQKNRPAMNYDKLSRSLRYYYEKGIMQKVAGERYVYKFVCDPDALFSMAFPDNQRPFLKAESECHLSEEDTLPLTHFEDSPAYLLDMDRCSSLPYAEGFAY
# Outline: as §1
# HSF1 = HSF1 (Homo sapiens, UniProt Q00613 1-529); details: protein: recombinant; tags: N-terminal GST; chain copies: 3; dsDNA, one strand shown
# Chain of HSF1 (Q00613 whole entry): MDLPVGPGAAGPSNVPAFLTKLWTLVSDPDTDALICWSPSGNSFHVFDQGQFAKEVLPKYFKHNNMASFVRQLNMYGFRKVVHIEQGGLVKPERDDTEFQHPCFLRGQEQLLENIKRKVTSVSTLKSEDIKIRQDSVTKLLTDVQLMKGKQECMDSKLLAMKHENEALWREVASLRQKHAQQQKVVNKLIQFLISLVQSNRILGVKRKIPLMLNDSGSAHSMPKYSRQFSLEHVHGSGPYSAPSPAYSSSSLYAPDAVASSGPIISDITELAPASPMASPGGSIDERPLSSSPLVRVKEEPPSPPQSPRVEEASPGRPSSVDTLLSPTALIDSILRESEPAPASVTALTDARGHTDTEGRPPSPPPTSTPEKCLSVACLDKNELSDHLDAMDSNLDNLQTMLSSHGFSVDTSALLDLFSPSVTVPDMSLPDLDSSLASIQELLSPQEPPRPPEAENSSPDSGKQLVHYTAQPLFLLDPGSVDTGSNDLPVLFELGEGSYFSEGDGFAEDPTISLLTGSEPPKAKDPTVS
# Outline: as §1
# SPIC = target: T8, SPIC (Homo sapiens, UniProt Q8N5J4 1-248); details: protein: recombinant; tags: N-terminal GST; dsDNA, one strand shown
# T8 sequence: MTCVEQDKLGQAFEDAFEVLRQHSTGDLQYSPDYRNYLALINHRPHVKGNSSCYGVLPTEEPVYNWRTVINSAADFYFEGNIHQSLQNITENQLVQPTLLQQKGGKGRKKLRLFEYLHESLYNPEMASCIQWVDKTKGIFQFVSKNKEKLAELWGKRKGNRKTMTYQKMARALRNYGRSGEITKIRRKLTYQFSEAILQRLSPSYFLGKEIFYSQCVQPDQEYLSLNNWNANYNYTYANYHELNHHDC
# Outline: as §1
# ELF4 = ELF4 (Homo sapiens, UniProt Q99607 1-663); details: protein: recombinant; tags: N-terminal GST; dsDNA, one strand shown
# Chain of ELF4 (Q99607 whole entry): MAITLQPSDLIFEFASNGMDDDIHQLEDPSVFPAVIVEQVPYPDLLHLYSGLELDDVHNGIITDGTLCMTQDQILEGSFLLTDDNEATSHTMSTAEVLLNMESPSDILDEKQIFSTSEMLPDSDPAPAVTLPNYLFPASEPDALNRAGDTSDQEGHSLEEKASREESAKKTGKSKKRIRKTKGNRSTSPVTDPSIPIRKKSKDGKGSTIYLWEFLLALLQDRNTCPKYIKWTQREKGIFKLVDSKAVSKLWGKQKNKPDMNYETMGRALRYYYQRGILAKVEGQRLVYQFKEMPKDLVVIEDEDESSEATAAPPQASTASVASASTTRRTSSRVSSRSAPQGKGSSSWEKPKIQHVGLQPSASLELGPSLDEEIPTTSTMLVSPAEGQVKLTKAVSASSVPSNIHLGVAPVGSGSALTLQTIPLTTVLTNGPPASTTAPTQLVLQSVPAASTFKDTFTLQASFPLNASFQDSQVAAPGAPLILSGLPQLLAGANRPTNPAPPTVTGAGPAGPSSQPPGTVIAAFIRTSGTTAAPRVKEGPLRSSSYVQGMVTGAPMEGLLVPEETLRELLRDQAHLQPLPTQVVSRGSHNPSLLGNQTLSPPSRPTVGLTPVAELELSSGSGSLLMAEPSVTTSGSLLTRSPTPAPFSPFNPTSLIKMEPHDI
# Outline: as §1
# ELK4 = target: T9, ELK4 (Homo sapiens, UniProt P28324-2 1-405); details: protein: recombinant; tags: N-terminal GST; dsDNA, one strand shown
# T9 sequence: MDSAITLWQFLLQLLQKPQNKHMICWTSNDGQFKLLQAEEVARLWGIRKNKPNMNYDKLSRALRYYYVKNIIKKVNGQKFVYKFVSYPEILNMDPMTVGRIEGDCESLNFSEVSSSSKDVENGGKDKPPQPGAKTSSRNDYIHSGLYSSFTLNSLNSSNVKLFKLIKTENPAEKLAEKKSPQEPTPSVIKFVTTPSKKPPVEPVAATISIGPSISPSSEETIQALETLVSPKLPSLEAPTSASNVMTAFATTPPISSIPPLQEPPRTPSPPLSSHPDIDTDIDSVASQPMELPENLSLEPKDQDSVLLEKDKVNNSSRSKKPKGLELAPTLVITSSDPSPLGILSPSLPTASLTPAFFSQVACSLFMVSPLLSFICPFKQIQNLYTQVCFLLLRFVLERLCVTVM
# Outline: as §1
# ETV2 = target: T10, ETV2 (Homo sapiens, UniProt O00321 1-342); details: protein: recombinant; tags: N-terminal GST; dsDNA, one strand shown
# T10 sequence: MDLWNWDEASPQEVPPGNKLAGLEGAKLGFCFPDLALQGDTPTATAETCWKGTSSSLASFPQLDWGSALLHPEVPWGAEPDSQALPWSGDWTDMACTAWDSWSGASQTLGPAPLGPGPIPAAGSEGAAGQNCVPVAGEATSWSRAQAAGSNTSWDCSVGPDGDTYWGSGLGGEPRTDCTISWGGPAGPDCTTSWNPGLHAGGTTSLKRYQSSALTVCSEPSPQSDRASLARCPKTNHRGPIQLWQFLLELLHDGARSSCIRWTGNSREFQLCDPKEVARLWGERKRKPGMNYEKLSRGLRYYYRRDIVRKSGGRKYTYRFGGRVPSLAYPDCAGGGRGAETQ
# Outline: as §1
# ELF3 = target: T11, ELF3 (Homo sapiens, UniProt P78545 1-371); details: protein: recombinant; tags: N-terminal GST; dsDNA, one strand shown
# T11 sequence: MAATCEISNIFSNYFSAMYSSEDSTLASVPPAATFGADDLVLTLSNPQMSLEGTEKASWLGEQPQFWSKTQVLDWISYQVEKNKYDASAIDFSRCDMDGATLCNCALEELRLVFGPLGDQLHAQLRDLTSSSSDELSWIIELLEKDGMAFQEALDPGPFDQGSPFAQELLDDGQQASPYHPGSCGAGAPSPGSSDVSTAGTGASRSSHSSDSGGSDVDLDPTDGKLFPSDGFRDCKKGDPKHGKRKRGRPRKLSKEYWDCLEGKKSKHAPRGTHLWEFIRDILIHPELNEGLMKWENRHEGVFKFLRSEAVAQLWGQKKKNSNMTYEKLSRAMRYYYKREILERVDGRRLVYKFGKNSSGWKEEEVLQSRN
# Outline: as §1
# CRX = CRX (Homo sapiens, UniProt O43186 1-299); details: protein: recombinant; tags: N-terminal GST; dsDNA, one strand shown
# Chain of CRX (O43186 whole entry): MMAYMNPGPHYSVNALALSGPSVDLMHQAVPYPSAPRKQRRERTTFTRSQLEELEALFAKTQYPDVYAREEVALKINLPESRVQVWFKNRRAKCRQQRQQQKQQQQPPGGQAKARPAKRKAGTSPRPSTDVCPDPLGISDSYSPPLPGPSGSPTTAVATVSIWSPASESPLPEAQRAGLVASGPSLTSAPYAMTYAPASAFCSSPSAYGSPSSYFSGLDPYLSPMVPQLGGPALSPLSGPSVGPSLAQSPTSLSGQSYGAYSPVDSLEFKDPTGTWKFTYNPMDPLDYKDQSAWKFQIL
# Outline: as §1
# ETV1 = ETV1 (Homo sapiens, UniProt P50549 1-477); details: protein: recombinant; tags: N-terminal GST; dsDNA, one strand shown
# Chain of ETV1 (P50549 whole entry): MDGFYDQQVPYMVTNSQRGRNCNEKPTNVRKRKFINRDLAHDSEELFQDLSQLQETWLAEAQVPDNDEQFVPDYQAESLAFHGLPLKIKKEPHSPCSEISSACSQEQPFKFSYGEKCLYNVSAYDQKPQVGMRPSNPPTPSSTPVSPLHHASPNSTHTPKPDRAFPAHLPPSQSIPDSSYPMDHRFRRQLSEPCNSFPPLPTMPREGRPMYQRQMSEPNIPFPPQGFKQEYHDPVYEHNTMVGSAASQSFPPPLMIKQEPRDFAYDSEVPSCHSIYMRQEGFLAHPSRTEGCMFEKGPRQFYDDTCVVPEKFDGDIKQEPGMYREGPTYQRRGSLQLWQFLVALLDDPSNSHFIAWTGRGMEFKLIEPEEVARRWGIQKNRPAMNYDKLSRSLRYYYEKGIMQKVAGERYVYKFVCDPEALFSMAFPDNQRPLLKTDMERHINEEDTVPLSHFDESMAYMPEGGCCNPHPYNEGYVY
# Outline: as §1
sequence,measurement,setting,value
TTTGCC,binding signal,FLI1,"1.42 fold enrichment (6-mer frequency, TF over GST control)"
same,binding signal,ELK1,"1.26 fold enrichment (6-mer frequency, TF over GST control)"
same,binding signal,GABPA,"1.2 fold enrichment (6-mer frequency, TF over GST control)"
same,binding signal,ERG,"1.26 fold enrichment (6-mer frequency, TF over GST control)"
same,binding signal,ELF1,"1.23 fold enrichment (6-mer frequency, TF over GST control)"
same,binding signal,EHF,"1.22 fold enrichment (6-mer frequency, TF over GST control)"
same,binding signal,SPI1,"1.23 fold enrichment (6-mer frequency, TF over GST control)"
same,binding signal,SPIB,"1.31 fold enrichment (6-mer frequency, TF over GST control)"
same,binding signal,ELK3,"1.21 fold enrichment (6-mer frequency, TF over GST control)"
same,binding signal,FEV,"1.26 fold enrichment (6-mer frequency, TF over GST control)"
same,binding signal,ETV5,"1.26 fold enrichment (6-mer frequency, TF over GST control)"
same,binding signal,HSF1,"1.24 fold enrichment (6-mer frequency, TF over GST control)"
same,binding signal,SPIC,"1.31 fold enrichment (6-mer frequency, TF over GST control)"
same,binding signal,ELF4,"1.29 fold enrichment (6-mer frequency, TF over GST control)"
same,binding signal,ELK4,"1.37 fold enrichment (6-mer frequency, TF over GST control)"
same,binding signal,ETV2,"1.29 fold enrichment (6-mer frequency, TF over GST control)"
same,binding signal,ELF3,"1.47 fold enrichment (6-mer frequency, TF over GST control)"
same,binding signal,CRX,"1.32 fold enrichment (6-mer frequency, TF over GST control)"
same,binding signal,ETV1,"1.33 fold enrichment (6-mer frequency, TF over GST control)"
